About 360 (0.41%) of roughly 87,000 compounds were called active. Cut-off read from the data, not from the text of the source: active = cytotoxicity above about 50%; inactive = the rest. The list comes from a sample in which actives are over-represented; it also holds similar structures and randomly drawn compounds.

This test can be described thus: cytotoxicity in HT1080 fibrosarcoma cells, cell-based, fluorescence readout (AID 620).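 Note: cells exposed to compound overnight then 4 h with Alamar Blue; 0% = vehicle DMSO and 100% = killing control.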 Conditions: HT1080 viability, at 10 µM, active compounds read high.
In the case of `CC(C)c1cc(Nc2cccc(O)c2)cc(C(C)C)c1O`, the cytotoxicity was 2% (inactive).

Take `O=C(CSCc1c(Cl)cccc1Cl)NCc1ccco1`: the cytotoxicity was 6.4% (inactive).

For the molecule `CCCn1c(NCc2ccc(C)o2)nc2ccccc21`, the cytotoxicity was 0.5% (inactive).

Take `Cn1c(SCc2cc(=O)[nH]c3ccccc23)nnc1-c1ccc(Br)cc1`: the cytotoxicity was 6% (inactive).

For the molecule `COc1ccc(C2=NOC(C(=O)NCc3ccc(F)cc3)C2)cc1` (centres undefined), the cytotoxicity was 7% (inactive).

As to `COc1ccc(S(=O)(=O)Cc2ccc(C(=O)N3CCN(c4cccc(C)c4)C(C)C3)o2)cc1` (centres undefined), the cytotoxicity was 52.2% (active).

On to `CCSC1=C(C#N)C(c2ccc(C)s2)CC(=O)N1` (centres undefined), for which the cytotoxicity is 0.8% (inactive).

As to `Nc1nc(SCC(=O)Nc2ccccc2Sc2ccc(Cl)cc2)n[nH]1`, the cytotoxicity was 74.3% (active).

In the case of `O=C(Nc1cccc(NC(=O)c2cccnc2Cl)c1)c1ccco1`, the cytotoxicity was -4% (inactive).

Consider `COc1ccc(S(=O)(=O)Cc2ccc(C(=O)NCc3ccc(F)cc3)o2)cc1`, for which the cytotoxicity is -10.5% (inactive).

Consider `COc1ccc(-c2cc(N)n(S(=O)(=O)c3c(F)c(F)c(F)c(F)c3F)n2)cc1OC`, for which the cytotoxicity was 59.5% (active).

On to `CCC(=O)N1c2ccccc2NC2=C(C(=O)CCC2)C1c1cccnc1` (centres undefined), for which the cytotoxicity was -7% (inactive).

Regarding `CCNC(=O)CSc1nnc(-c2ccc(OC)cc2)n1CC(C)C`, the cytotoxicity is -18.3% (inactive).

In the case of `c1ccc(NCc2nnc3n2CCCCC3)cc1`, the cytotoxicity is 1.8% (inactive).

For `CCN(CC)C(=O)CN(C#N)c1nc(OC)nc(N(C)C)n1`, the cytotoxicity is 5.3% (inactive).

`Cc1nc2nc(SCC(=O)NCc3ccco3)nn2c(C)c1Cc1c(F)cccc1Cl`: the cytotoxicity is -13.6% (inactive).

For `Cc1ccc2[nH]c(C(=O)O)c(-c3ccccc3)c2c1`, the cytotoxicity was -8.4% (inactive).

In the case of `CCOc1ccc2nc(SCC(=O)NC(=O)NCc3ccco3)[nH]c2c1`, the cytotoxicity is -12.9% (inactive).

As to `COc1ccccc1N1CCN(C(=O)C2c3ccccc3Oc3ccccc32)CC1`, the cytotoxicity was 56% (active).

On to `Cc1nnc(SCCn2c(N3CCN(C)CC3)nc3c2c(=O)[nH]c(=O)n3C)s1`, for which the cytotoxicity is -10.1% (inactive).

Consider `Cc1cccc(NS(=O)(=O)c2cc(C(=O)N3CCN(C)CC3)ccc2C)c1`, for which the cytotoxicity is -3.1% (inactive).

Consider `CCc1ccccc1NC(=O)CN(C)Cc1nc(N)nc(Nc2ccccc2C)n1`, for which the cytotoxicity is -1% (inactive).

Regarding `Cn1c(=O)c2c(nc(NCCc3ccccc3)n2Cc2ccc(F)cc2)n(C)c1=O`, the cytotoxicity was 0.4% (inactive).

For the molecule `Cc1nn(-c2ccccc2)c(N2CCCC2)c1/C=N/n1cnc2scc(-c3ccccc3)c2c1=O`, the cytotoxicity was -0.7% (inactive).

Consider `COc1ccc(N/N=C(/Oc2ccc([N+](=O)[O-])cc2)C(C)=O)cc1`, for which the cytotoxicity is 5.4% (inactive).

On to `CCc1ccccc1NC(=O)CN1C(=O)C2CCCN2c2ncc(Cl)cc21` (centres undefined), for which the cytotoxicity was -1.2% (inactive).

With `O=C1CCCN1c1ccc(S(=O)(=O)NCCOc2ccccc2)cc1`, the cytotoxicity was -6.1% (inactive).

In the case of `CCc1cc(C)c(O)c(CC)n1`, the cytotoxicity is -4.2% (inactive).

Take `COC(=O)[C@@]1(Cc2ccc(F)cc2)[C@H]2c3cc(C(=O)N4CCCC4)n(CCc4ccc(O)c(O)c4)c3C[C@H]2CN1C(=O)c1ccccc1`: the cytotoxicity is -15.9% (inactive).

`O=C(NCc1ccccn1)C1CCCN(Cc2cnn(-c3ccccc3)c2-n2cccc2)C1` (centres undefined): the cytotoxicity is -8.2% (inactive).

`Cn1c(=NC(=O)CCl)sc2ccccc21`: the cytotoxicity was 98.2% (active).

`COc1ccccc1N1CCN(C(=O)c2cc3sccc3n2C)CC1`: the cytotoxicity is -5.4% (inactive).

As for `O=C(Nc1cccnc1)c1cc(-c2ccccc2)on1`, the cytotoxicity is 8.8% (inactive).

Turning to `CC1Cc2ccccc2N1S(=O)(=O)c1ccc2c(c1)n(C)c(=O)c(=O)n2C` (centres undefined), the cytotoxicity was -1.8% (inactive).

For `CCCCCCCC(=O)OCC(O)CO` (centres undefined), the cytotoxicity is -0.9% (inactive).

Consider `O=C(Nc1ccccc1N1CCN(C(=O)c2ccc(Cl)cc2)CC1)c1cc2ccccc2o1`, for which the cytotoxicity was 1.6% (inactive).

Take `COc1ccc(S(=O)(=O)N2N=C(C)Oc3ccccc3C2=O)cc1`: the cytotoxicity was 60.3% (active).

On to `O=C(c1c[nH]c2ccc(F)cc2c1=O)N1CCCCCC1`, for which the cytotoxicity was 67.1% (active).

Take `CCOc1ccccc1N1CCN(C(=O)C2c3ccccc3Oc3ccccc32)CC1`: the cytotoxicity was -0.5% (inactive).

For the molecule `CCc1nnc(NC(=O)Cn2nc(-c3ccccc3OC)ccc2=O)s1`, the cytotoxicity was 10.1% (inactive).

As to `COc1cc(-c2noc(CCCC(=O)NCc3ccccc3)n2)cc(OC)c1OC`, the cytotoxicity is 6.8% (inactive).

Regarding `N=c1c(C(=O)NC2CCCC2)cc2c(=O)n3ccccc3nc2n1C1CCCC1`, the cytotoxicity was 7.6% (inactive).

In the case of `Cc1ccc2nc(N/N=C\c3ccc([N+](=O)[O-])o3)nc(-c3ccccc3)c2c1`, the cytotoxicity was 13.6% (inactive).

`O=C1CC(c2ccccc2)CC(O)=C1C=NCCCO` (centres undefined): the cytotoxicity was 4.4% (inactive).

Take `O=C(O)CSCCc1ccccn1`: the cytotoxicity is 8.2% (inactive).

Turning to `OC1CCN(c2c3c(nc4cc(-c5ccc(F)cc5)nn24)CCC3)CC1`, the cytotoxicity is -17.8% (inactive).

On to `CC(=O)Nc1ccc(S(=O)(=O)N2CCCc3ccccc32)cc1`, for which the cytotoxicity was 23.1% (inactive).

For `CCOC(=O)c1cccc(NC(=O)c2cccnc2)c1`, the cytotoxicity is 0.2% (inactive).

For the molecule `COc1ccc(C2=NOC(C(=O)NCc3ccc(F)cc3)C2)cc1OC` (centres undefined), the cytotoxicity is 57.2% (active).

Turning to `CC12CCC(C(=O)N3CCCCC3)(CC1=O)C2(C)C` (centres undefined), the cytotoxicity is -0.3% (inactive).

As for `CCC1CCCN1Cn1cnc2c([nH]c3ccccc32)c1=O` (centres undefined), the cytotoxicity was 2.5% (inactive).

For `O=C(C(NS(=O)(=O)c1cccs1)c1ccccc1)N1CCN(c2ccccc2F)CC1` (centres undefined), the cytotoxicity was 1.9% (inactive).

Take `COC(=O)c1ccc(C)c(NS(=O)(=O)c2ccc3c(c2)OCCO3)c1`: the cytotoxicity is 51.6% (active).

As for `CCSc1nnc(NC(=O)CSc2nccn2-c2cccc(C)c2C)s1`, the cytotoxicity was -8.3% (inactive).

On to `COc1ccc(CCn2nnnc2C(C(C)C)N2CCC(C(N)=O)CC2)cc1OC` (centres undefined), for which the cytotoxicity was 6% (inactive).

Consider `COc1ccc(CCNc2nnc(Sc3nnnn3-c3ccccc3)s2)cc1OC`, for which the cytotoxicity was 57.2% (active).

On to `COCCn1c(SCC(=O)NCc2cccs2)nnc1-c1ccc(OC)cc1`, for which the cytotoxicity is 7.9% (inactive).

As for `CNC(=O)[C@@]1(Cc2ccccc2)C=C[C@@H](C)N1C(=O)OC`, the cytotoxicity is -24.6% (inactive).

Consider `CN(C)c1ccc(C(=O)C(O)c2ccccc2)cc1` (centres undefined), for which the cytotoxicity is -14% (inactive).

`Cc1cc(NC(=O)C2CC(=O)OC2c2ccccc2)no1` (centres undefined): the cytotoxicity was 10.6% (inactive).

As for `CCOc1ccccc1N1CC(O)=C(c2nc3ccccc3s2)C1=N`, the cytotoxicity is 68.7% (active).

Regarding `COc1ccc(C(=O)Nc2nc3ccccc3[nH]2)cc1OC`, the cytotoxicity was 0.5% (inactive).

`Cc1ccc2c(c1)c1c3n2CCN(C(=O)CN2CCN(C)CC2)C3CCC1` (centres undefined): the cytotoxicity is 12.8% (inactive).

On to `Cc1nc(CSc2nc3[nH]ncc3c(=O)n2-c2ccccc2)cs1`, for which the cytotoxicity is -1.5% (inactive).

Source of the values: PubChem BioAssay AID620 (Sanford-Burnham Center for Chemical Genomics, 2007).
